From the supplement of paper PMC12494721
Counter-ions that a name gives are not always drawn.

Legend:
Settings in all cases: incubation time: 27 h, anaerobic, 37 °C;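 for the amine columns active = adjusted P below 0.05 in both replicates with a change the same way and a mean fold change under 0.8 or over 1.25; inactive = the rest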
[1] = tested on: Clostridium sporogenes DSM 1664; assay: growth (OD595) fold change vs plate DMSO controls (fold change (ratio)); higher = more growth
Procedure, shortened: (§1)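 Anaerobic 27 h, 37 °C mGAM 96-well cultures were shaken, then read for absorbance at 595 nm. Values were blank-subtracted and corrected for compound background using 20 µM compound solutions in water. A calibration factor of 5 converted them to OD. Growth is the fold change versus the median of plate DMSO controls. Fold changes above 1.5 were set to NA, and values are the mean of 2 biological replicates.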

Escherichia coli IAI1 [2] = assay: as above
Procedure, shortened: as §1

[3] = tested on: Klebsiella aerogenes DSM 30053; assay: as above
Procedure, shortened: as §1

[4] = tested on: Ruminococcus gnavus DSM 108212; assay: as above
Procedure, shortened: as §1

[5] = tested on: Klebsiella aerogenes DSM 30053; assay: fold change of Histamine concentration vs plate DMSO controls (fold change (ratio)); higher = more amine produced, active = hit call of the paper (significant change in both replicates, either direction)
Procedure, shortened: (§2)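 Anaerobic mGAM cultures of four gut bacterial strains were grown at 37 °C for 27 h in 80 µL wells, starting at OD 0.1 before 1:1 dilution. Compounds were at 20 µM final (sweeteners 50 µM). Whole cultures were extracted with cold acetonitrile/methanol containing 0.1% formic acid and centrifuged. Amines were quantified by LC–triple-quadrupole MS (dynamic MRM) against external calibration curves and drift-corrected within batch. Each value is the fold change versus plate DMSO controls, averaged over 2 biological replicates.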

[6] = tested on: Clostridium sporogenes DSM 1664; assay: fold change of Tryptamine concentration vs plate DMSO controls (fold change (ratio)); higher = more amine produced, active = hit call of the paper (significant change in both replicates, either direction)
Procedure, shortened: as §2

[7] = tested on: Ruminococcus gnavus DSM 108212; assay: as above
Procedure, shortened: as §2

Escherichia coli IAI1 [8] = assay: fold change of Putrescine concentration vs plate DMSO controls (fold change (ratio)); higher = more amine produced, active = hit call of the paper (significant change in both replicates, either direction)
Procedure, shortened: as §2

[9] = tested on: Klebsiella aerogenes DSM 30053; assay: as above
Procedure, shortened: as §2

Escherichia coli IAI1 [10] = assay: fold change of Cadaverine concentration vs plate DMSO controls (fold change (ratio)); higher = more amine produced, active = hit call of the paper (significant change in both replicates, either direction)
Procedure, shortened: as §2

[11] = tested on: Klebsiella aerogenes DSM 30053; assay: as above
Procedure, shortened: as §2

[12] = tested on: Ruminococcus gnavus DSM 108212; assay: fold change of 2-Phenylethylamine concentration vs plate DMSO controls (fold change (ratio)); higher = more amine produced, active = hit call of the paper (significant change in both replicates, either direction)
Procedure, shortened: as §2

## CC(=O)NS(=O)(=O)c1ccc(N)cc1 [Sulfacetamide sodic hydrate] (20 µM)
[1]
  growth: 0.934
Escherichia coli IAI1 [2]
  growth: 0.995
[3]
  growth: 0.974
[4]
  growth: 0.888
[5]
  fold change of Histamine concentration: 1.02 (inactive)
[6]
  fold change of Tryptamine concentration: 0.976 (inactive)
[7]
  fold change of Tryptamine concentration: 1.06 (inactive)
Escherichia coli IAI1 [8]
  fold change of Putrescine concentration: 1.02 (inactive)
[9]
  fold change of Putrescine concentration: 0.996 (inactive)
Escherichia coli IAI1 [10]
  fold change of Cadaverine concentration: 0.98 (inactive)
[11]
  fold change of Cadaverine concentration: 0.993 (inactive)
[12]
  fold change of 2-Phenylethylamine concentration: 1.08 (inactive)

## O=[N+]([O-])c1ccc2c(c1)Cc1ccccc1-2 [2-Nitrofluorene] (20 µM)
[1]
  growth: 0.873
Escherichia coli IAI1 [2]
  growth: 0.978
[3]
  growth: 0.973
[4]
  growth: 0.994
[5]
  fold change of Histamine concentration: 0.997 (inactive)
[6]
  fold change of Tryptamine concentration: 1 (inactive)
[7]
  fold change of Tryptamine concentration: 1.04 (inactive)
Escherichia coli IAI1 [8]
  fold change of Putrescine concentration: 0.97 (inactive)
[9]
  fold change of Putrescine concentration: 1 (inactive)
Escherichia coli IAI1 [10]
  fold change of Cadaverine concentration: 1.04 (inactive)
[11]
  fold change of Cadaverine concentration: 0.995 (inactive)
[12]
  fold change of 2-Phenylethylamine concentration: 1.02 (inactive)

## N=C(NCCCCCCNC(=N)NC(=N)Nc1ccc(Cl)cc1)NC(=N)Nc1ccc(Cl)cc1 [Chlorhexidine] (20 µM)
[1]
  growth: 0.00305
Escherichia coli IAI1 [2]
  growth: 0.885
[3]
  growth: 0.782
[4]
  growth: 0.0252
[5]
  fold change of Histamine concentration: 0.936 (inactive)
[6]
  fold change of Tryptamine concentration: 0.032 (active)
[7]
  fold change of Tryptamine concentration: 0.0867 (active)
Escherichia coli IAI1 [8]
  fold change of Putrescine concentration: 0.641 (inactive)
[9]
  fold change of Putrescine concentration: 0.783 (inactive)
Escherichia coli IAI1 [10]
  fold change of Cadaverine concentration: 1.98 (active)
[11]
  fold change of Cadaverine concentration: 1 (inactive)
[12]
  fold change of 2-Phenylethylamine concentration: 0.0518 (active)

## CC#CCn1c(N2CCC[C@@H](N)C2)nc2c1c(=O)n(Cc1nc(C)c3ccccc3n1)c(=O)n2C [Linagliptin] (20 µM)
[1]
  growth: 1.01
Escherichia coli IAI1 [2]
  growth: 1.03
[3]
  growth: 0.993
[4]
  growth: 0.856
[5]
  fold change of Histamine concentration: 1.08 (inactive)
[6]
  fold change of Tryptamine concentration: 1.07 (inactive)
[7]
  fold change of Tryptamine concentration: 1.02 (inactive)
Escherichia coli IAI1 [8]
  fold change of Putrescine concentration: 1.01 (inactive)
[9]
  fold change of Putrescine concentration: 1.02 (inactive)
Escherichia coli IAI1 [10]
  fold change of Cadaverine concentration: 0.983 (inactive)
[11]
  fold change of Cadaverine concentration: 0.996 (inactive)
[12]
  fold change of 2-Phenylethylamine concentration: 0.997 (inactive)

## C[C@]12CC[C@@H]3c4ccc(O)cc4CC[C@H]3[C@@H]1CC[C@@H]2O [Estradiol-17 beta] (20 µM)
[1]
  growth: 1.22
Escherichia coli IAI1 [2]
  growth: 1.01
[3]
  growth: 1.14
[4]
  growth: 1.17
[5]
  fold change of Histamine concentration: 1.03 (inactive)
[6]
  fold change of Tryptamine concentration: 0.984 (inactive)
[7]
  fold change of Tryptamine concentration: 1.04 (inactive)
Escherichia coli IAI1 [8]
  fold change of Putrescine concentration: 0.989 (inactive)
[9]
  fold change of Putrescine concentration: 1 (inactive)
Escherichia coli IAI1 [10]
  fold change of Cadaverine concentration: 1 (inactive)
[11]
  fold change of Cadaverine concentration: 1 (inactive)
[12]
  fold change of 2-Phenylethylamine concentration: 1.04 (inactive)

## Oc1ncnc2[nH]ncc12 [Allopurinol] (20 µM)
[1]
  growth: 1.03
Escherichia coli IAI1 [2]
  growth: 0.942
[3]
  growth: 0.974
[4]
  growth: 1.02
[5]
  fold change of Histamine concentration: 1.03 (inactive)
[6]
  fold change of Tryptamine concentration: 1.04 (inactive)
[7]
  fold change of Tryptamine concentration: 1.01 (inactive)
Escherichia coli IAI1 [8]
  fold change of Putrescine concentration: 1.09 (inactive)
[9]
  fold change of Putrescine concentration: 1 (inactive)
Escherichia coli IAI1 [10]
  fold change of Cadaverine concentration: 1.01 (inactive)
[11]
  fold change of Cadaverine concentration: 1.01 (inactive)
[12]
  fold change of 2-Phenylethylamine concentration: 1.02 (inactive)

## CCN(CC)CCOC(=O)C(c1ccccc1)C1CCCCC1 (centres undefined) [Drofenine hydrochloride] (20 µM)
[1]
  growth: 0.967
Escherichia coli IAI1 [2]
  growth: 0.977
[3]
  growth: 1
[4]
  growth: 0.939
[5]
  fold change of Histamine concentration: 1.03 (inactive)
[6]
  fold change of Tryptamine concentration: 0.99 (inactive)
[7]
  fold change of Tryptamine concentration: 0.866 (inactive)
Escherichia coli IAI1 [8]
  fold change of Putrescine concentration: 1.06 (inactive)
[9]
  fold change of Putrescine concentration: 1.01 (inactive)
Escherichia coli IAI1 [10]
  fold change of Cadaverine concentration: 1.04 (inactive)
[11]
  fold change of Cadaverine concentration: 0.992 (inactive)
[12]
  fold change of 2-Phenylethylamine concentration: 0.921 (inactive)

## CN(C)CCn1nnnc1SCC1=C(C(=O)O)N2C(=O)[C@@H](NC(=O)Cc3csc(N)n3)[C@H]2SC1 [Cefotiam hydrochloride] (20 µM)
[1]
  growth: 0
Escherichia coli IAI1 [2]
  growth: 0.00521
[3]
  growth: 1.05
[4]
  growth: 0.248
[5]
  fold change of Histamine concentration: 1.27 (inactive)
[6]
  fold change of Tryptamine concentration: 0.0154 (active)
[7]
  fold change of Tryptamine concentration: 0.0411 (active)
Escherichia coli IAI1 [8]
  fold change of Putrescine concentration: 0.121 (active)
[9]
  fold change of Putrescine concentration: 1.08 (inactive)
Escherichia coli IAI1 [10]
  fold change of Cadaverine concentration: 0.522 (active)
[11]
  fold change of Cadaverine concentration: 1.14 (inactive)
[12]
  fold change of 2-Phenylethylamine concentration: 0.0464 (active)

## CNCCC(Oc1ccc(C(F)(F)F)cc1)c1ccccc1 (centres undefined) [Fluoxetine hydrochloride] (20 µM)
[1]
  growth: 1.18
Escherichia coli IAI1 [2]
  growth: 1.02
[3]
  growth: 1.03
[4]
  growth: 1.2
[5]
  fold change of Histamine concentration: 0.972 (inactive)
[6]
  fold change of Tryptamine concentration: 0.945 (inactive)
[7]
  fold change of Tryptamine concentration: 0.882 (inactive)
Escherichia coli IAI1 [8]
  fold change of Putrescine concentration: 0.927 (inactive)
[9]
  fold change of Putrescine concentration: 0.993 (inactive)
Escherichia coli IAI1 [10]
  fold change of Cadaverine concentration: 1.19 (inactive)
[11]
  fold change of Cadaverine concentration: 0.995 (inactive)
[12]
  fold change of 2-Phenylethylamine concentration: 0.907 (inactive)

## OCCN1CCN(CC/C=C2/c3ccccc3Sc3ccc(C(F)(F)F)cc32)CC1 [Flupentixol dihydrochloride cis-(Z)] (20 µM)
[1]
  growth: 1.03
Escherichia coli IAI1 [2]
  growth: 0.959
[3]
  growth: 0.968
[4]
  growth: 0.925
[5]
  fold change of Histamine concentration: 1 (inactive)
[6]
  fold change of Tryptamine concentration: 1.12 (inactive)
[7]
  fold change of Tryptamine concentration: 0.921 (inactive)
Escherichia coli IAI1 [8]
  fold change of Putrescine concentration: 1.02 (inactive)
[9]
  fold change of Putrescine concentration: 0.933 (inactive)
Escherichia coli IAI1 [10]
  fold change of Cadaverine concentration: 0.852 (inactive)
[11]
  fold change of Cadaverine concentration: 1.02 (inactive)
[12]
  fold change of 2-Phenylethylamine concentration: 1.06 (inactive)

## COc1cccc2c1C(=O)c1c(O)c3c(c(O)c1C2=O)C[C@@](O)(C(C)=O)C[C@@H]3O[C@H]1C[C@H](N)[C@H](O)[C@H](C)O1 [Daunorubicin hydrochloride] (20 µM)
[1]
  growth: 0.967
Escherichia coli IAI1 [2]
  growth: 0.972
[3]
  growth: 0.997
[4]
  growth: 1.13
[5]
  fold change of Histamine concentration: 1.01 (inactive)
[6]
  fold change of Tryptamine concentration: 0.941 (inactive)
[7]
  fold change of Tryptamine concentration: 0.986 (inactive)
Escherichia coli IAI1 [8]
  fold change of Putrescine concentration: 0.988 (inactive)
[9]
  fold change of Putrescine concentration: 1.02 (inactive)
Escherichia coli IAI1 [10]
  fold change of Cadaverine concentration: 1.09 (inactive)
[11]
  fold change of Cadaverine concentration: 1.04 (inactive)
[12]
  fold change of 2-Phenylethylamine concentration: 0.967 (inactive)

## CCn1cc(C(=O)O)c(=O)c2cc(F)c(N3CCNC(C)C3)c(F)c21 (centres undefined) [Lomefloxacin hydrochloride] (20 µM)
[1]
  growth: 0.0338
Escherichia coli IAI1 [2]
  growth: 0.0575
[3]
  growth: 0.252
[4]
  growth: 1.01
[5]
  fold change of Histamine concentration: 0.0674 (active)
[6]
  fold change of Tryptamine concentration: 0.0603 (active)
[7]
  fold change of Tryptamine concentration: 1.03 (inactive)
Escherichia coli IAI1 [8]
  fold change of Putrescine concentration: 0.781 (active)
[9]
  fold change of Putrescine concentration: 0.627 (active)
Escherichia coli IAI1 [10]
  fold change of Cadaverine concentration: 0.166 (active)
[11]
  fold change of Cadaverine concentration: 0.981 (inactive)
[12]
  fold change of 2-Phenylethylamine concentration: 1.03 (inactive)
